Experiment [1] can be described thus: compounds binding Alexa647 anti-His antibody – biochemical, small-molecule microarray, 635 nm fluorescence, artefact control for SMM control protein annotation, primary screen (AID 1128).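 Note: score merges feature fluorescence with signal-to-noise for each printed compound spot.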 To be noted: higher = more signal.
Experiment [2] relates to Human papillomavirus type 1a E7 protein (residues 1-88). Description: HPV1a E7 small-molecule binders, primary screen, biochemical, small-molecule microarray, residues 1-88, 635 nm (AID 1129). To be noted: small-molecule microarray binding, fluorescence 635 nm; higher = more signal.
The target of experiment [3] is Focal adhesion kinase 1 (Homo sapiens) (UniProt Q05397). In words: PTK2 protein binding on printed compound slides – biochemical, small-molecule microarray, 635/667 nm fluorescence, BSA, DTT, primary screen (AID 1130).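 Note: composite of spot emission at 667 nm and signal to noise over triplicate slides.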 To be noted: 635 nm fluorescence, higher = more signal.
Focal adhesion kinase 1 (Homo sapiens), sequence (Q05397 whole entry, looked up): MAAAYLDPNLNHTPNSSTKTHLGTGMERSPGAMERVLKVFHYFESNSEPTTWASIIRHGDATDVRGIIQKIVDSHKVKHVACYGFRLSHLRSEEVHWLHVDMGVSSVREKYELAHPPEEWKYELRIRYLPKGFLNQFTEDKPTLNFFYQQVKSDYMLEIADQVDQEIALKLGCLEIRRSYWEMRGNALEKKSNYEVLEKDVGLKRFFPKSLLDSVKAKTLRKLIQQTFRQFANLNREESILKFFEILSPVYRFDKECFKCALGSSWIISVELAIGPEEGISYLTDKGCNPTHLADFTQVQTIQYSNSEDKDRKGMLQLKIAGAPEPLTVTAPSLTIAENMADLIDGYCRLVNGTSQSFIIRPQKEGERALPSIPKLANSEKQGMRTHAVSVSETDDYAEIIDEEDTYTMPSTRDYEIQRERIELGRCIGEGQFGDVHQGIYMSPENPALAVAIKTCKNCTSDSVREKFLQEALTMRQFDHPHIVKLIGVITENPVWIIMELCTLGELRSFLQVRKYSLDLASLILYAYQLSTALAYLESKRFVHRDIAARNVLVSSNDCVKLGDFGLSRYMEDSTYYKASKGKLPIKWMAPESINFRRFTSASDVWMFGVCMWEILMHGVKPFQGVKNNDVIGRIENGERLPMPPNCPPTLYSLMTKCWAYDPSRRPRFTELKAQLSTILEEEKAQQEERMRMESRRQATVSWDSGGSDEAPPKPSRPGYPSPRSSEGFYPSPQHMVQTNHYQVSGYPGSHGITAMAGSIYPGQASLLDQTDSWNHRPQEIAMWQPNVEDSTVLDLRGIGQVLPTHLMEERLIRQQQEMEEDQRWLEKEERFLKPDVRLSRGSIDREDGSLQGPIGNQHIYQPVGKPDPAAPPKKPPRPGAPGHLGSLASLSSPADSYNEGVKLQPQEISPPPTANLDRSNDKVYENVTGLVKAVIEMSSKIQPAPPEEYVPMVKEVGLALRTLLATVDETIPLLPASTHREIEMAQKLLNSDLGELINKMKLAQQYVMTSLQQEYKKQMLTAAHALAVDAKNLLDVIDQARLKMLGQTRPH
For experiment [4], the system named is Fibrinogen (Alexa647-labelled). In words: Alexa647-fibrinogen binding to printed small molecules – biochemical, small-molecule microarray, 635/667 nm fluorescence, artefact control for SMM control-protein annotation, profiling panel (AID 1131).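 Note: z-score merges 667 nm fluorescence with per-spot signal-to-noise over triplicate slides.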 The settings on record: fibrinogen-A647 binding fluorescence, higher = more signal.
For experiment [5], the target named is Follistatin (Homo sapiens) (UniProt P19883). In words: FST protein binding to printed compounds – biochemical, small-molecule microarray, 635/667 nm fluorescence, primary screen (AID 1132). The settings on record: 635 nm fluorescence, higher = more signal.
Follistatin (Homo sapiens), sequence (P19883 whole entry, looked up): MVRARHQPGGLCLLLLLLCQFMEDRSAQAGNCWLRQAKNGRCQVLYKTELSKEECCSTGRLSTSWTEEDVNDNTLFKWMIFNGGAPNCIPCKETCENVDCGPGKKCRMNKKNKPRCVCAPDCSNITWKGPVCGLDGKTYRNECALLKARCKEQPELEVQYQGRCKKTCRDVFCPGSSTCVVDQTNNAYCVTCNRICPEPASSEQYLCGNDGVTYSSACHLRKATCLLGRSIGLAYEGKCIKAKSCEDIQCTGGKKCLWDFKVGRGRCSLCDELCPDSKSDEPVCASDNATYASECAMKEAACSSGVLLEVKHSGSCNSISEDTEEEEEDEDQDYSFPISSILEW
For experiment [6], the target named is Fibroblast growth factor 2 (Homo sapiens) (UniProt P09038). In words: basic fibroblast growth factor binding to printed compounds – biochemical, small-molecule microarray, 635/667 nm fluorescence, primary screen (AID 1133). The settings on record: FGF2, fluorescence 635/667, higher = more signal.
Fibroblast growth factor 2 (Homo sapiens), sequence (P09038 whole entry, looked up): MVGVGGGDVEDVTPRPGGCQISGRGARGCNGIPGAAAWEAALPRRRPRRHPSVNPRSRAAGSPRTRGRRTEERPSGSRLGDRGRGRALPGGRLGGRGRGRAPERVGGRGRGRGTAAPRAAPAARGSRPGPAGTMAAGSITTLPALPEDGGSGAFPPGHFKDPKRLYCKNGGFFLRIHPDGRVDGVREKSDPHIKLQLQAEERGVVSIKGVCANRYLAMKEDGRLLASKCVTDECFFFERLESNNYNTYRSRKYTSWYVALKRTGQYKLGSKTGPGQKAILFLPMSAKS
The nature of experiment [7]: JC-1 mitochondrial potential readout, lung cancer cells – cell-based, A549, JC-1 fluorescence, basal, 24 h, 100 nL, profiling panel (AID 1138).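 Note: A549 lung adenocarcinoma cells under basal conditions with no added stimulus; test concentration not given here.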 The settings on record: higher = more signal.
Another experiment deals with Lefty1. Description: Lefty1 protein binding to printed compounds – biochemical, small-molecule microarray, 635/667 nm fluorescence, primary screen (AID 1139). To be noted: fluorescence 635/667, higher = more signal.
In experiment [8] the test system is wheat germ agglutinin (Triticum aestivum), Alexa647-labelled. Description: Alexa647-WGA lectin binding to printed small molecules – biochemical, small-molecule microarray, 635/667 nm fluorescence, artefact control for SMM control-protein annotation, profiling panel (AID 1140).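 Note: score merges 667 nm feature emission with signal to noise over triplicate slides.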 The settings on record: WGA-A647 binding, 635 nm fluorescence, higher = more signal.
The target in experiment [9] is Luciferin 4-monooxygenase (Photinus pyralis) (UniProt P08659). In words: inhibition of purified Photinus pyralis luciferase – biochemical, luminescence, purified enzyme, 2006 set, primary screen (AID 1141).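 Note: cell-free assay with purified firefly luciferase at 100 ng per well in PBS; test concentration not given here.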 To be noted: purified firefly luciferase, SteadyGlo luminescence, 30 min; higher = more signal, called active from +8 up or from −8 down.
Luciferin 4-monooxygenase (Photinus pyralis), sequence (P08659 whole entry, looked up): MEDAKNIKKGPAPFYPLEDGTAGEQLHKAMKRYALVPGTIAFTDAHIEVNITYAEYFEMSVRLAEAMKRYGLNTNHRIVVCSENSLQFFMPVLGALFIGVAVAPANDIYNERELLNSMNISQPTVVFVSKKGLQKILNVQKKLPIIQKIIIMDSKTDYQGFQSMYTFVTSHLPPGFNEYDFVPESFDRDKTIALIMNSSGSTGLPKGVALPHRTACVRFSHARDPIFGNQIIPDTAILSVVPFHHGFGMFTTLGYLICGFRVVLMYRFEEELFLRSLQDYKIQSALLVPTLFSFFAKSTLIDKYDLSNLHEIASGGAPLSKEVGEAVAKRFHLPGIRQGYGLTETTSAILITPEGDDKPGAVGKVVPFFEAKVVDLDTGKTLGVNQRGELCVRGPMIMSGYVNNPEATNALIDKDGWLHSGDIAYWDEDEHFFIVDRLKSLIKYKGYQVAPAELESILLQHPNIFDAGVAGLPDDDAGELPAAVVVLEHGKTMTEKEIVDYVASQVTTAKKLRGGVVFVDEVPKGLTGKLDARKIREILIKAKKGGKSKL
Experiment [10] deals with Wnt5a (protein binding on small-molecule microarray). In words: small molecules binding Wnt5a protein – biophysical, small-molecule microarray, 635/667 nm fluorescence, primary screen (AID 1142).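 Note: fluorescence read at 667 nm with signal to noise per printed feature.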 To be noted: 635 nm fluorescence, higher = more signal.
Experiment [11] is described as follows: ATP-based viability of Huh7 replicon cells – cell-based, CellTiter-Glo luminescence, basal, 48 h, cytotoxicity control for HCV replication inhibitor project, primary screen (AID 1143).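 Note: Huh7 hepatoma cells carrying a hepatitis C replication reporter with no stimulus; test concentration not given here.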 To be noted: higher = more signal, called active from +8 up or from −8 down. On the technique in general: Replicon systems follow genome replication, usually without infectious particles.

Experiment [12] is described as follows: Pseudomonas biofilm growth suppression – PAO1 strain, BacTiter-Glo luminescence, LB-PBS, primary screen (AID 1144). To be noted: P. aeruginosa PAO1 biofilm, 12 h, higher = more signal.
Experiment [13] in a line: basal CRE-LacZ reporter activity in PC12 – cell-based, unstimulated, primary screen (AID 1145). The settings on record: no forskolin, luminescence, 4.5 h, higher = more signal, called active from +8 up or from −8 down.
Experiment [14] in a line: forskolin-driven CRE-LacZ activity in PC12 – cell-based, CRE-LacZ reporter, forskolin-stimulated, primary screen (AID 1146).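 Note: PC12 cells with 6xCRE LacZ reporter stimulated by forskolin 10 µM; beta-galactosidase reporter signal reflecting CREB driven transcription.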 The settings on record: luminescence, 4.5 h, higher = more signal, called active from +8 up or from −8 down.
In experiment [15] the target is Streptavidin (Streptomyces avidinii) (UniProt P22629). In words: compounds binding control protein streptavidin – biophysical, small-molecule microarray, 635/667 nm fluorescence, artefact control for SMM compound annotation, primary screen (AID 1147).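 Note: signal reflects streptavidin binding to arrayed compounds as a control protein.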 To be noted: higher = more signal.
Streptavidin (Streptomyces avidinii), sequence (P22629 whole entry, looked up): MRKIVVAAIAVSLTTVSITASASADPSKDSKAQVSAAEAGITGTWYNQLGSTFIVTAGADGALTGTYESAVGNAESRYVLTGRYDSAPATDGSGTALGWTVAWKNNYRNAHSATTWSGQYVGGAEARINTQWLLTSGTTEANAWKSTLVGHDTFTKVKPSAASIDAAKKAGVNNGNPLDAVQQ
Experiment [16] in a line: probe aInhba binding on compound microarray – biochemical, small-molecule microarray, 635/667 nm fluorescence, primary screen (AID 1148).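 Note: score merges 667nm spot fluorescence with signal-to-noise for antibody binding to printed compounds.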 The settings on record: higher = more signal.
Experiment [17] concerns the target Torsin-1A (Homo sapiens) (UniProt O14656). In words: TOR1A wild-type binding on microarray – cell lysate, small-molecule microarray, lysate, 635/667 nm, primary screen (AID 1149). To be noted: COS7 hTOR1A-WT lysate, 635 nm fluorescence, higher = more signal.
Experiment [18] shares this target. In words: torsin A mutant lysate binding on microarrays – cell lysate, small-molecule microarray, COS7 lysate, 635/667 nm fluorescence, primary screen (AID 1150).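 Note: score pools 667 nm emission and signal to noise measuring lysate protein binding.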 To be noted: COS7 hTOR1A mutant lysate, 635 nm fluorescence, higher = more signal.
For experiment [19], the system named is Sonic hedgehog protein (Shh). In words: Sonic hedgehog microarray binding compounds – biochemical, small-molecule microarray, 635/667 nm fluorescence, primary screen (AID 1151).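 Note: Shh protein binding to compounds spotted on small-molecule microarray slides; score combines spot fluorescence intensity with signal-to-noise across triplicate slides.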 The settings on record: 635 nm fluorescence, higher = more signal.

The source made the active and inactive calls. Unless noted, the rule behind the calls is not given here.

Torsin-1A (Homo sapiens), sequence (O14656 whole entry, looked up): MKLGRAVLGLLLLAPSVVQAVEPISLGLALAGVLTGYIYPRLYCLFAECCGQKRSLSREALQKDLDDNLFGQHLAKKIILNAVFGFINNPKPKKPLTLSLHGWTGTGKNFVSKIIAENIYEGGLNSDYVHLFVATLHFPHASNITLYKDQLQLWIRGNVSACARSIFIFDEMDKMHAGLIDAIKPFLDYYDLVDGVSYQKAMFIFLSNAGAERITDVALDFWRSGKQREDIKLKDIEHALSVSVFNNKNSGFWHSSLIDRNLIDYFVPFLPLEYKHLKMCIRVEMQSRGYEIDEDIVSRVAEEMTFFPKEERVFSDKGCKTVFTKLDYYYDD

Turning to `CO[C@H]1COC(=O)CC=C[C@H](C)[C@@H](OC)COC(=O)[C@H](C)COC(=O)CC=C[C@@H]1C`, the composite z-score is 0.487 in experiment [1]; -0.759 in experiment [2]; -0.309 in experiment [3]; -0.899 in experiment [4]; 1.36 in experiment [5]; 1.36 in [6]. The composite z-score in the experiment with Lefty1 was 1.12; in experiment [8], -0.844; in [10], -0.144; in experiment [15] it was -0.127; in [16] it was -0.208; in the experiment with Torsin-1A (Homo sapiens) [17], 1.1. Moreover, the composite z-score came out at 1.01 with Torsin-1A (Homo sapiens) [18] and 1.93 in experiment [19]. Further, the z-score is 1.13 in experiment [7]; -0.913 (inactive) in experiment [9]; -0.0417 (inactive) in [11]; -0.165 (inactive) in experiment [12]; -0.93 (inactive) in experiment [13]; -0.724 (inactive) in experiment [14].

`CCOC(=O)[C@H](CC(C)C)NC(=O)CCC1CC(OC(=O)NCCc2ccc(F)cc2)CC2(CCCC(COC(=O)NCC(c3ccccc3)c3ccccc3)O2)O1` (stereo not given in full): the composite z-score in experiment [1] was found to be 0.59; in [2] it was 0.749; in experiment [3], 0.097; in experiment [4] it was 0.874; in experiment [5], 0.678; in [6] it was 0.533. Also, the composite z-score was 0.875 in the experiment with Lefty1; 0.737 in [8]; 0.228 in experiment [10]; 1.22 in experiment [15]; 0.0111 in experiment [16]; -0.106 with Torsin-1A (Homo sapiens) [17]. Besides, the composite z-score in the experiment with Torsin-1A (Homo sapiens) [18] turned out to be 0.241; in [19] it was 0.721. For the same compound, the z-score is -0.642 in experiment [7]; 0.897 (inactive) in experiment [9]; -0.361 (inactive) in experiment [11]; -0.427 (inactive) in experiment [12]; -0.438 (inactive) in experiment [13]; -0.292 (inactive) in [14].

For the compound `Cc1ccc(S(=O)(=O)N[C@H]2COC(=O)CC=C[C@H](C)[C@@H](NS(=O)(=O)c3ccc(C)cc3)COC(=O)CC=C[C@@H]2C)cc1`, the composite z-score is -0.308 in experiment [1]; 0.42 in [2]; 0.106 in experiment [3]; 0.129 in experiment [4]; 0.471 in experiment [5]; 0.647 in experiment [6]. Also, the composite z-score is 0.556 in the experiment with Lefty1; 0.0337 in experiment [8]; -0.11 in experiment [10]; 1.17 in [15]; -0.0645 in experiment [16]; 0.649 with Torsin-1A (Homo sapiens) [17]. Besides, the values for the composite z-score (with Torsin-1A (Homo sapiens) [18]; in experiment [19]) were 0.741 and 0.483, respectively. Also, the z-score in [7] is -0.617; in experiment [9], 0.846 (inactive); in experiment [11], -0.591 (inactive); in [12] it was -0.681 (inactive); in [13], -0.008 (inactive); in [14], 0.556 (inactive).

On to `CC(C)(C)N1C(=O)[C@H]2[C@H]3[C@H](O)[C@H](O)CC(=NO[C@@H]4O[C@H](CO)[C@@H](O)[C@H](O)[C@H]4O)[C@H]3CC[C@H]2C1=O`, for which the composite z-score is 0.492 in experiment [1]; 0.15 in [2]; -0.0244 in experiment [3]; -1.06 in experiment [4]; 0.86 in experiment [5]; 0.348 in experiment [6]. Besides, the composite z-score with Lefty1 was 0.585; in [8], -0.297; in experiment [10], 0.0479; in experiment [15] it was -0.132; in experiment [16], 0.179; with Torsin-1A (Homo sapiens) [17], 0.462. Moreover, the composite z-score with Torsin-1A (Homo sapiens) [18] was determined as 0.0791; in experiment [19], 0.345. Moreover, the z-score was -1.43 in [7]; 0.585 (inactive) in [9]; -2.05 (inactive) in [11]; 0.745 (inactive) in experiment [12]; -0.656 (inactive) in experiment [13]; -0.0093 (inactive) in experiment [14].

In the case of `CCOC(=O)NN=C1C[C@@H](O)[C@@H](O)[C@@H]2[C@@H]3C(=O)N(Cc4ccccc4)C(=O)[C@@H]3CC[C@H]12`, the composite z-score in experiment [1] was 0.347; in experiment [2], -0.143; in experiment [3] it was 0.0254; in experiment [4], 0.706; in [5] it was 0.0086; in experiment [6], -0.227. In addition, the composite z-score in the experiment on Lefty1 was 0.3; in [8] it was 0.0439; in experiment [10], -0.0307; in [15] it was 1.09; in experiment [16], -0.214; with Torsin-1A (Homo sapiens) [17] it was 0.0722. In addition, the composite z-score is 1.36 with Torsin-1A (Homo sapiens) [18] and -0.171 in experiment [19]. Moreover, the z-score in [7] is -0.39; in experiment [9], 0.746 (inactive); in [11] it was -0.239 (inactive); in [12], -0.704 (inactive); in experiment [13] it was -0.837 (inactive); in experiment [14], -0.175 (inactive).

These data come from PubChem BioAssay.
